CCHFV vOTU inh – blocks the CCHF virus ovarian tumor domain protease; inhibition, % at 11.5 µM; CCHFV vOTU protease, Pep-AMC fluorescence; 370,000 tested, 0.55% active; further: 0% = vehicle wells with enzyme and 100% = no enzyme wells
Mtb FBA inh – Mtb fructose-bisphosphate aldolase inhibition; P9WQA3; purified M. tuberculosis FBA, fluorescence read-out; inhibition, % at 1 µM; 360,000 tested, 2.3% active; AID 588726; in the data active means inhibition above about 27%;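 further: 0% = vehicle and 100% = reference inhibitor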
RecA intein inh – Mtb RecA intein splicing inhibition. inhibition, % (concentration not given with the values). cell-free RecA intein splicing, fluorescence. AID 2221. 290,000 tested, 0.75% active. P9WHJ3; in the data active means inhibition above about 30%;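 further: 0% = vehicle wells and 100% = reference inhibitor control wells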
Target sequence (P9WHJ3 whole entry, looked up): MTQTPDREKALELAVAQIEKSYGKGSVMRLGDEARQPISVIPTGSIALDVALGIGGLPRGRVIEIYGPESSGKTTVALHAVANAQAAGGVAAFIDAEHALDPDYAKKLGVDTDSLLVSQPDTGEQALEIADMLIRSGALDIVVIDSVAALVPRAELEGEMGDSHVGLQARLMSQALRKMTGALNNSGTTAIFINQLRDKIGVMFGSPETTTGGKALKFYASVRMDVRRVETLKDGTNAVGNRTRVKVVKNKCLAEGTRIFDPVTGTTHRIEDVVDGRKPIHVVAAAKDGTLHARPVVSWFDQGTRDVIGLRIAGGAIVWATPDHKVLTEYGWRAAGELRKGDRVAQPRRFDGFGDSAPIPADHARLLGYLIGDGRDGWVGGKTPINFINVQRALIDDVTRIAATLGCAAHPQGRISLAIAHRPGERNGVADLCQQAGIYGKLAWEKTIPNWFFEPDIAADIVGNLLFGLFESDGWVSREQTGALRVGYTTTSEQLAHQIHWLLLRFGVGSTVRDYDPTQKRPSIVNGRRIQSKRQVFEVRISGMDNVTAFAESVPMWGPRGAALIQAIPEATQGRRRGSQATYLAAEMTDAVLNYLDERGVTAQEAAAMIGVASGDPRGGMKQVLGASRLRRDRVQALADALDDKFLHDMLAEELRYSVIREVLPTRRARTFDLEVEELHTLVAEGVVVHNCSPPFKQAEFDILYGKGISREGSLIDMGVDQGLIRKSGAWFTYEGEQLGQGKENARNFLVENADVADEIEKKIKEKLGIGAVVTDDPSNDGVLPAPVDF
GDH-TPI counter-1 – inhibits GDH-TPI coupling enzymes, artifact for Mtb FBA screen. 360,000 tested, 1.2% active. inhibition, % at 4.8 µM. GDH-TPI coupled enzyme counterscreen, NADH absorbance;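 further: 0% = DMSO wells and 100% = wells lacking the enzyme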
Mtb FBA inh conf – Mtb FBA inhibition, confirmed; inhibition, % at 1 µM; shares compounds with Mtb FBA inh; purified M. tuberculosis FBA, fluorescence read-out; 5,600 tested, 78% active; in the data active means inhibition above about 27%;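 further: 0% = vehicle wells and 100% = reference inhibitor wells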
GDH-TPI counter-2 – GDH-TPI inhibition counter-screen for FBA inhibitors. shares compounds with Mtb FBA inh. GDH-TPI coupled enzyme counterscreen, fluorescence. inhibition, % at 1 µM. 5,600 tested, 81% active. AID 652141; in the data active means inhibition above about 10%
GDH-TPI DR – GDH-TPI dose response counter-screen for Mtb FBA | shares compounds with Mtb FBA inh | GDH-TPI coupled enzyme assay, fluorescence, artifact counterscreen | IC50, µM | 170 tested, 79% active; call rule not given here
The depositor's hits bear a star; . = not tested or not shown; + = active, no number. A selection: hits, their analogues and other compounds. The true share with any hit is near 4.2%. Unless noted, no stated cut-off is given here; in the data, active means inhibition above about 30%; inactive means the rest.

SMILES | CCHFV vOTU inh | Mtb FBA inh | RecA intein inh | GDH-TPI counter-1 | Mtb FBA inh conf | GDH-TPI counter-2 | others
Oc1ccc(-c2cnc3ccccc3n2)cc1 | -9.8 | -1.9 | -2.4 | 29.5 | . | .
CC(C)(C)C1CCN2CCCC(c3ccccc3)(C1)C2=O (stereo not given) | 2.8 | . | . | . | . | .
Cc1ccc(OCCNC(=O)c2ccccc2N)cc1 | -20.8 | 49.0* | 1.5 | 2.0 | + | 190.9*
CCN1CCCC1CNC(=O)c1ccc2c(c1)NC(=O)/C(=C\c1ccccc1Cl)S2 (stereo not given) | -5.6 | -2.5 | . | 7.1 | . | .
COP(=O)(O)C(Cc1ccccc1)NC(=O)OCc1ccccc1 (stereo not given) | -1.3 | . | . | . | . | .
CCN1CCSc2ccc(C(=O)NCc3cccc(F)c3)cc21 | -66.3 | 48.6* | -10.0 | 3.9 | + | 162.2*
CNc1cncc(-c2ccc(OC)c(OC)c2)n1 | -55.0 | 57.7* | . | 20.4 | 78.2* | 62.9*
CCOC(=O)[C@@]12CCCC3=C1N(CCC3)C(=O)[C@H]2CC(=O)NCC1CCCCC1 | 9.8 | . | . | . | . | .
COC(=O)c1ccc(/C=N/Nc2nc(-c3ccccc3)cs2)cc1 | 3.8 | 0.0 | -2.8 | 25.9 | . | .
CC1(C(=O)N(c2ccccc2)C(C(=O)NC2CCCC2)c2ccccn2)CC(=O)N=C2C=CC=CN21 (stereo not given) | -99.6 | 96.2* | . | 13.6 | 106.8* | 80.8*
COc1ccc(S[C@]2(C(=O)N3CCOCC3)CC(=O)N(C(=O)c3ccccc3)[C@@H]2c2ccc(OC)cc2)cc1 | 0.3 | . | . | . | . | .
CCCn1nc2cc(C(=O)NC3CCCc4ccccc43)ccc2c1OCC (stereo not given) | -31.4 | 55.8* | 5.4 | -7.6 | 137.3* | 99.4*
CCC1C(=O)n2nc(-c3ccccc3)cc2N=C1C (stereo not given) | -0.7 | 39.6* | 1.2 | 7.8 | + | 144.6*
Cc1ccc(-c2cc3nc4c(c(=O)n3[nH]2)CCCC4)cc1 | 2.6 | 16.3 | 0.4 | 8.1 | . | .
C[C@H](NC(=O)c1cc2c([nH]c3ccccc32)c(-c2ccccc2)n1)C(=O)O | -23.6 | 35.6* | 0.1 | -0.7 | 140.9* | 107.7*
COC(=O)c1ccc2[nH]c(C)cc(=O)c2c1 | -20.1 | 33.7* | -0.6 | 11.0 | 95.3* | 84.5*
Cc1csc2ncc(C(=O)NCc3ccccc3Cl)c(=O)n12 | -9.1 | 49.0* | 2.2 | 11.1 | 107.2* | 112.1*
CC(OC(=O)c1cc(S(=O)(=O)N2CCOCC2)ccc1F)C(=O)NC1CCCCC1C (stereo not given) | 11.4 | 30.1* | 1.9 | 5.8 | 35.1* | 26.8*
CC1C(=O)N(Cc2cn(CCC3OCCCO3)nn2)CCS(=O)(=O)N1Cc1ccc(-c2ccncc2)cc1 (stereo not given) | 9.7 | 1.4 | . | 9.3 | . | .
O=C(CCC1CCN(Cc2nccs2)CC1)Nc1ccccc1 | 2.0 | -3.1 | . | 1.3 | . | .
C=CCN1C(=O)[C@@H](CC(=O)N2CCOCC2)[C@]2(C(=O)OC)CCCCC=C12 | -0.3 | . | . | . | . | .
O=c1oc2c(CN3CCCCC3)c(O)ccc2cc1-c1nc2ccccc2[nH]1 | -24.7 | 2.1 | . | -3.7 | . | .
O=[N+]([O-])c1ccc(Nc2nc(Cl)nc(NCCO)n2)cc1 | -6.7 | 6.5 | 0.1 | 23.2 | . | .
CC(C)c1cc(Cn2c3ccccc3c(=O)n2C(C)CBr)on1 (stereo not given) | -17.5 | 95.7* | . | . | 69.8* | 45.8*
CCCOc1ccc(-c2nc3c(c(=O)[nH]c(=O)n3Cc3ccccc3)n2CCO)cc1OCC | 9.1 | 38.4* | -8.1 | -1.1 | 0.5 | -4.0
SMILES | CCHFV vOTU inh | Mtb FBA inh | RecA intein inh | GDH-TPI counter-1 | Mtb FBA inh conf | GDH-TPI counter-2 | others
C/C=C(\C)C(=O)O[C@H](c1cc2ccc(=O)oc2cc1OC)[C@@H](O)C(C)(C)O | -22.0 | 39.7* | . | 18.1 | 90.1* | 57.8*
CCCCn1c(=O)[nH]c(=O)c2c1nc(-c1ccc(OCC)cc1)n2CC | 3.4 | 9.4 | -0.8 | 3.0 | . | .
Nc1cc2[nH]c(=O)c3ccccc3c2cc1Br | -6.6 | 10.9 | . | 20.6 | . | .
COc1ccc(Cn2ccc3ccc(-c4ccc5ccn(Cc6cccc(F)c6)c5c4)cc32)cc1 | 7.6 | . | . | . | . | .
O=C(CNCc1cccs1)Nc1ccc(OC(F)(F)F)cc1 | -4.4 | 0.3 | -4.0 | 0.0 | . | .
CCN(CC)CCNC(=O)c1ccccc1N | -23.8 | 59.9* | -2.3 | -4.5 | 140.2* | 121.1*
COc1ccc(CNC(=O)C2CCN(S(=O)(=O)c3cccc4nonc34)CC2)cc1 | 3.6 | -0.3 | -0.1 | -3.7 | . | .
Cc1cc(C=O)c(C)n1-c1ccc(N2CCOCC2)cc1 | 8.9 | 54.5* | -0.1 | -4.5 | + | +
CCOC(=O)c1cn(Cc2cccc(Cl)c2)c2cc(C)nn2c1=O | 4.8 | 28.0* | -0.8 | 11.2 | 67.0* | 52.6*
COc1ccc(N(/N=C2\Sc3ccccc3C2=O)C(C)=O)cc1 | 0.8 | 0.9 | 1.7 | 10.9 | . | .
COc1ccc(S(=O)(=O)N2CCN(C(=O)CCc3c[nH]c4ccccc34)CC2)cc1 | 8.8 | -1.5 | . | 3.2 | . | .
CCOC(=O)Nc1ccc2c3c(cccc13)-c1ccccc1-2 | -89.3 | 57.2* | . | 13.4 | 69.5* | 61.1*

High-throughput results from PubChem BioAssay.
